# Source: PubChem BioAssay
# For part of these data: Entries with a potency or affinity are not part of this list. Activity calls are given as the source filed them.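 The calls were made as follows, unless noted: active = membrane potential signal rise above negative control mean plus 3 SD in both duplicates, also active in the earlier TRPC4 screen; inactive = the rest.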
# How the values were obtained:
# [1] = system: TRPC4 beta (transient receptor potential cation channel C4), mouse; assay: TRPC4 cation channel opening, retest – cell-based, Fluo4 calcium, HEK293 TRPC4beta/mu-opioid, duplicates, 10 µM, confirmation (AID 2426;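 active = fluorescence ratio normalized to control raised more than 50% in primary screen plus both repeat runs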); conditions: Fluo4 calcium fluorescence, at 10 µM; active compounds read high
# [2] = system: transient receptor potential cation channel C4 beta (TRPC4), mouse; assay: TRPC4 cation channel opening, second retest – cell-based, second round, Fluo4, HEK293 TRPC4beta/mu-opioid, 1 µM, confirmation (AID 2461;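 active = primary screen active and over 50% activation in each of two duplicate runs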); conditions: Fluo4 calcium fluorescence, at 1 µM; active compounds read high
# [3] = system: TRPC4 (transient receptor potential cation channel C4 beta), mouse; assay: potentiation of DAMGO EC20 TRPC4 response – cell-based, second round, Fluo-4, HEK293 TRPC4beta/mu-opioid, 1 µM, confirmation (AID 2554;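 active = primary screen hit whose fluorescence ratio, in both repeats, exceeds the weak agonist control mean by 3 SD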); conditions: DAMGO EC20, Fluo-4 calcium flux, at 1 µM; active compounds read high
# [4] = system: TRPC4 beta (transient receptor potential cation channel C4), mouse; assay: potentiation of DAMGO EC20 TRPC4 response – cell-based, Fluo-4, HEK293 TRPC4beta/mu-opioid, confirmation (AID 2555;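 active = primary screen hit whose calcium fluorescence ratio, in both repeats, exceeds the weak agonist control mean by 3 SD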); conditions: DAMGO EC20, Fluo-4 calcium flux, at 10 µM; active compounds read high
# [5] = target: Short transient receptor potential channel 4 (Mus musculus) (UniProt Q9QUQ5); assay: blockers of DAMGO-evoked TRPC4 calcium flux – cell-based, Fluo4, HEK293 TRPC4beta/mu-opioid, confirmation (AID 2636;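 active = calcium signal cut by more than 3 SD below the full-agonist control yet still positive, in both repeats and the earlier primary screen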); conditions: at 10 µM; active compounds read high
# [6] = target: Short transient receptor potential channel 4 (Mus musculus) (UniProt Q9QUQ5); assay: blockers of DAMGO-evoked TRPC4 calcium flux – cell-based, second round, Fluo4, HEK293 TRPC4beta/mu-opioid, 1 µM, confirmation (AID 2637;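 active = calcium signal ratio cut to more than 3 SD under the fully stimulated control mean yet still positive, in both repeats and the primary screen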;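 as to inhibition: percent of integrated ratio relative to wells lacking test compound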); conditions: at 1 µM; active compounds read high
# [7] = target: Short transient receptor potential channel 4 (Mus musculus) (UniProt Q9QUQ5); assay: calcium entry via TRPC4 opening agents – cell-based, HEK293 TRPC4/mu-opioid, Fluo-4 calcium, dose response (AID 434937;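 active = primary screen activator hit with a dose response curve and TRPC4 channel activation at any tested dose; inactive = no activation, no dose response, or not a primary hit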)
# [8] = target: Short transient receptor potential channel 4 (Mus musculus) (UniProt Q9QUQ5); assay: potentiation of DAMGO-evoked TRPC4 calcium signal – cell-based, HEK293 TRPC4/mu-opioid, Fluo-4 calcium, EC20 DAMGO, dose response (AID 434941;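 active = earlier screen potentiator hit that boosts the TRPC4 ion channel at some dose, with a dose response; inactive = no potentiation, no dose response, or not a prior hit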;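 also: calcium entry triggered by an EC20 dose of DAMGO at the co-expressed mu-opioid receptor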)
# [9] = target: Short transient receptor potential channel 6 (Mus musculus) (UniProt Q61143); assay: TRPC6 blockade by TRPC4 inhibitor hits – cell-based, HEK293, membrane potential dye, duplicate, selectivity assay for TRPC4 inhibitor project, confirmation (AID 434948;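 active = active in primary screen and both duplicates, each dropping signal beyond three positive-control SD with fluorescence still positive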); conditions: HEK293 TRPC6, membrane potential dye fluorescence, at 10 µM, stimulated with maximal-effect acetylcholine; active compounds read high
# [10] = target: Short transient receptor potential channel 6 (Mus musculus) (UniProt Q61143); assay: TRPC6 opening by TRPC4 activator hits – cell-based, HEK293, membrane potential dye, duplicate, selectivity assay for TRPC4 activator project, confirmation (AID 434950); conditions: HEK293 TRPC6, membrane potential fluorescence, at 10 µM; activation: active compounds read high; outcome: activation
# [11] = target: Short transient receptor potential channel 6 (Mus musculus) (UniProt Q61143); assay: positive modulators of mouse TRPC6 channel – HEK293 cells, membrane potential dye, duplicate, selectivity assay for TRPC4 potentiator project, confirmation (AID 434952;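 active = compound raising the membrane signal above positive-control mean plus 3 SD in both repeats, and a primary screen hit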); conditions: HEK293 TRPC6, membrane potential dye fluorescence, at 10 µM, maximal acetylcholine added after compound; active compounds read high
# [12] = target: Short transient receptor potential channel 4 (Mus musculus) (UniProt Q9QUQ5); assay: calcium flux activators in TRPC4/5HT1a cells, counter-screen for TRPC4 activator project, cell-based, second counter screen, HEK293 TRPC4/5HT1a, Fluo-4 (AID 434977;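 active = calcium signal rise above buffer-control mean plus 5 SD in both duplicates, and also a hit in the primary screen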); conditions: Fluo-4 calcium flux, at 10 µM; active compounds read high
# [13] = serotonin-gated TRPC4 signal block – cell-based, second counter screen, HEK293 TRPC4/5HT1a, Fluo-4, counter-screen for TRPC4 inhibitor project, confirmation (AID 434978;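 active = primary screen active whose calcium signal fell more than 3 SD beyond the full-serotonin control mean in both duplicate plates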;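 as to outcome: serotonin given first at submaximal then at maximal dose after compound preincubation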); conditions: Fluo-4 calcium flux, at 10 µM, serotonin added to trigger calcium flux; active compounds read high
# [14] = system: TRPC4 (mouse), co-expressed with 5HT1a in HEK293; assay: enhancement of serotonin-evoked TRPC4 response – cell-based, second counter screen, HEK293 TRPC4/5HT1a, Fluo-4, counter-screen for TRPC4 potentiator project, confirmation (AID 434979;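 active = signal rise over 3 SD above mean of control wells given weak agonist, in both repeats and first screen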); conditions: Fluo-4 calcium flux, at 10 µM, serotonin added at its EC20 dose; active compounds read high
# [15] = nonspecific calcium rise without TRPC4 – cell-based, HEK293 mu-opioid receptor line, counter-screen for TRPC4 activator project, confirmation (AID 449723;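 active = hit in primary screen, with calcium signal over 5 SD above buffer well mean in both duplicates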;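 also: counter screen cells carry the mu-opioid receptor alone and lack TRPC4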); conditions: HEK293 mu-opioid cells, Fluo-4 calcium fluorescence, at 10 µM; active compounds read high
# [16] = nonspecific potentiation of DAMGO calcium response – cell-based, HEK293 mu-opioid receptor line, counter-screen for TRPC4 allosteric potentiator project, confirmation (AID 449724;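 active = calcium signal rise more than 3 SD above the low-dose agonist control mean, in both duplicate plates and the primary screen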); conditions: HEK293 mu-opioid receptor cells, Fluo-4 calcium flux, at 10 µM, compound added before EC20 DAMGO stimulus; active compounds read high
# Chain of Short transient receptor potential channel 4 (Mus musculus) (Q9QUQ5 whole entry, looked up): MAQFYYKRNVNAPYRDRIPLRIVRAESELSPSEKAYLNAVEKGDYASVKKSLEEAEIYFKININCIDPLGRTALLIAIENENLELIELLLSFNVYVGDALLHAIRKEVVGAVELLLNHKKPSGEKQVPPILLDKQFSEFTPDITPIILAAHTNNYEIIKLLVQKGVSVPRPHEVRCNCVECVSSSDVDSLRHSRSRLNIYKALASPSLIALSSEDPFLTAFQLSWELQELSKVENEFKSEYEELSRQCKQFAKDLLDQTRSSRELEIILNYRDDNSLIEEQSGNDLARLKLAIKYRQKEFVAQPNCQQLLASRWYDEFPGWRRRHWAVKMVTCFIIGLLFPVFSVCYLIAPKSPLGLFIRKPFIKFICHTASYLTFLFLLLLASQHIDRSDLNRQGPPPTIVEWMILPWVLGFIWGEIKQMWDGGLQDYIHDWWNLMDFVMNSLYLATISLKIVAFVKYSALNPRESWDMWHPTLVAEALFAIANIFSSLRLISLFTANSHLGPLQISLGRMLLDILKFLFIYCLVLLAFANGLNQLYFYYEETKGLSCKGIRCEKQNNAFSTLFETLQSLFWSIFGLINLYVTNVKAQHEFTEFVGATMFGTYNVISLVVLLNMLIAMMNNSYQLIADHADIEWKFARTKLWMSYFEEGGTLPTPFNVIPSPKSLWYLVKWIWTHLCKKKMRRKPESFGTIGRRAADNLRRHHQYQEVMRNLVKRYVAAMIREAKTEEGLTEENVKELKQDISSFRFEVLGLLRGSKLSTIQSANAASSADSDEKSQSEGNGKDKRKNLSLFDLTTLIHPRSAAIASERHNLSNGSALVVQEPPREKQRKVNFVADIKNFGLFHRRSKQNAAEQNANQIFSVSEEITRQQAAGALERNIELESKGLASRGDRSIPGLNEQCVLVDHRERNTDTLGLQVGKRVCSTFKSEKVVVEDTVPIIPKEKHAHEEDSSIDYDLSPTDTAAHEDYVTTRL
# Chain of Short transient receptor potential channel 6 (Mus musculus) (Q61143 whole entry, looked up): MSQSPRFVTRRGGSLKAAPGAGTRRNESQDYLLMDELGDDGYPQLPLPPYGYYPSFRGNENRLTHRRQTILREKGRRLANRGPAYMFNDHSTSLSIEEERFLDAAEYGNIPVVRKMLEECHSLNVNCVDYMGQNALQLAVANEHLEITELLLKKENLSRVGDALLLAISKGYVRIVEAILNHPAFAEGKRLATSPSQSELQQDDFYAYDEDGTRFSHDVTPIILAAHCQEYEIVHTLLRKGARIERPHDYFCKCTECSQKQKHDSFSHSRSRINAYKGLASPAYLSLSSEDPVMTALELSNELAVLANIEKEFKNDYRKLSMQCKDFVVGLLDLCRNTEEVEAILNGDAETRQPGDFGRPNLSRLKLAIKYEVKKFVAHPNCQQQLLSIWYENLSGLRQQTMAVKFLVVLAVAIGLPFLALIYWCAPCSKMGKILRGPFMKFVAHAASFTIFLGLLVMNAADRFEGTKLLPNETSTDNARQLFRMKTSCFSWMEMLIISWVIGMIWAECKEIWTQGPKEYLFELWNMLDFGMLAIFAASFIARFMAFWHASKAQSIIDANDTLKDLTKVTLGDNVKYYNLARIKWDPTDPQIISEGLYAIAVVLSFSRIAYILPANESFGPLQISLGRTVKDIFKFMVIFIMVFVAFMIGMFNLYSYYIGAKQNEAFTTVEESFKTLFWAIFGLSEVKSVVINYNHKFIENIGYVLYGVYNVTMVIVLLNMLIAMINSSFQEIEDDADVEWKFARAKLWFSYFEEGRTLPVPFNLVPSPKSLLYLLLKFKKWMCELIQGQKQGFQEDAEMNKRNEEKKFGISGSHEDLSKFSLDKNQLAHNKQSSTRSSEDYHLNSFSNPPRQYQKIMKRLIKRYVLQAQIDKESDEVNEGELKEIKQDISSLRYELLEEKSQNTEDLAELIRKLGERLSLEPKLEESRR
smiles,measurement,setting,value
O=C(Nc1cccc(Cl)c1)N1CCN2C(=O)c3ccccc3C12c1ccccc1 (stereo not given),outcome,[1],inactive
same,outcome,[2],inactive
same,outcome,[3],inactive
same,outcome,[4],inactive
same,inhibition,[5],69% (active)
same,outcome,[6],inactive
same,outcome,[7],inactive
same,outcome,[8],inactive
same,outcome,[9],inactive
same,outcome,[10],inactive
same,outcome,[11],inactive
same,outcome,[12],inactive
same,outcome,[13],inactive
same,outcome,[14],inactive
same,outcome,[15],inactive
same,outcome,[16],inactive
Cc1c(CN2CCC(n3nccc3NC(=O)CCc3ccccc3)CC2)cnn1C,outcome,[1],inactive
same,outcome,[2],inactive
same,outcome,[3],inactive
same,outcome,[4],inactive
same,inhibition,[5],94% (active)
same,inhibition,[6],68% (active)
same,outcome,[7],inactive
same,outcome,[8],inactive
same,outcome,[9],inactive
same,outcome,[10],inactive
same,outcome,[11],inactive
same,outcome,[12],inactive
same,outcome,[13],inactive
same,outcome,[14],inactive
same,outcome,[15],inactive
same,outcome,[16],inactive
Cc1cc(C)nc(/N=C(\N)N(Cc2ccccc2)Cc2ccccc2)n1,outcome,[1],inactive
same,outcome,[2],inactive
same,outcome,[3],inactive
same,outcome,[4],inactive
same,inhibition,[5],97% (active)
same,outcome,[6],inactive
same,outcome,[7],inactive
same,outcome,[8],inactive
same,inhibition,[9],30.5% (active)
same,outcome,[10],inactive
same,outcome,[11],inactive
same,outcome,[12],inactive
same,inhibition,[13],41.7% (active)
same,outcome,[14],inactive
same,outcome,[15],inactive
same,outcome,[16],inactive
CCC(O)C1CCN(Cc2cn(-c3ccc(OC)cc3)nc2-c2cccc(F)c2)CC1 (stereo not given),outcome,[1],inactive
same,outcome,[2],inactive
same,outcome,[3],inactive
same,outcome,[4],inactive
same,inhibition,[5],98% (active)
same,outcome,[6],inactive
same,outcome,[7],inactive
same,outcome,[8],inactive
same,outcome,[9],inactive
same,outcome,[10],inactive
same,outcome,[11],inactive
same,outcome,[12],inactive
same,outcome,[13],inactive
same,outcome,[14],inactive
same,outcome,[15],inactive
same,outcome,[16],inactive
COc1ccc(C2CC2/C(=N/O)c2ccccc2)cc1 (stereo not given),outcome,[1],inactive
same,outcome,[2],inactive
same,outcome,[3],inactive
same,outcome,[4],inactive
same,inhibition,[5],94% (active)
same,outcome,[6],inactive
same,outcome,[7],inactive
same,outcome,[8],inactive
same,outcome,[9],inactive
same,outcome,[10],inactive
same,outcome,[11],inactive
same,outcome,[12],inactive
same,inhibition,[13],7.57% (active)
same,outcome,[14],inactive
same,outcome,[15],inactive
same,outcome,[16],inactive
CCCCc1nc(SCCOC)c2c(=O)n(C)c(=O)n(C)c2n1,outcome,[1],inactive
same,outcome,[2],inactive
same,outcome,[3],inactive
same,outcome,[4],inactive
same,inhibition,[5],88% (active)
same,outcome,[6],inactive
same,outcome,[7],inactive
same,outcome,[8],inactive
same,outcome,[9],inactive
same,outcome,[10],inactive
same,outcome,[11],inactive
same,outcome,[12],inactive
same,inhibition,[13],12.3% (active)
same,outcome,[14],inactive
same,outcome,[15],inactive
same,outcome,[16],inactive
CCCCn1c2ccccc2c2nnc(SCCN3CCCCC3)nc21,outcome,[1],inactive
same,outcome,[2],inactive
same,outcome,[3],inactive
same,outcome,[4],inactive
same,inhibition,[5],84% (active)
same,outcome,[6],inactive
same,outcome,[7],inactive
same,outcome,[8],inactive
same,inhibition,[9],44.5% (active)
same,outcome,[10],inactive
same,outcome,[11],inactive
same,outcome,[12],inactive
same,inhibition,[13],31.3% (active)
same,outcome,[14],inactive
same,outcome,[15],inactive
same,outcome,[16],inactive
COC(=O)c1c(NC(=O)CSc2ncn[nH]2)sc(C)c1C,outcome,[1],inactive
same,outcome,[2],inactive
same,outcome,[3],inactive
same,outcome,[4],inactive
same,inhibition,[5],67% (active)
same,outcome,[6],inactive
same,outcome,[7],inactive
same,outcome,[8],inactive
same,outcome,[9],inactive
same,outcome,[10],inactive
same,outcome,[11],inactive
same,outcome,[12],inactive
same,outcome,[13],inactive
same,outcome,[14],inactive
same,outcome,[15],inactive
same,outcome,[16],inactive
CCCCn1c(NC(=O)c2ccccc2)nc2ccccc21,outcome,[1],inactive
same,outcome,[2],inactive
same,outcome,[3],inactive
same,potentiation,[4],20% (active)
same,outcome,[5],inactive
same,outcome,[6],inactive
same,outcome,[7],inactive
same,outcome,[8],inactive
same,outcome,[9],inactive
same,outcome,[10],inactive
same,outcome,[11],inactive
same,outcome,[12],inactive
same,outcome,[13],inactive
same,outcome,[14],inactive
same,outcome,[15],inactive
same,outcome,[16],inactive
CSC1=NC2(CCCCC2)C2=C(CCCC2)N1,outcome,[1],inactive
same,outcome,[2],inactive
same,outcome,[3],inactive
same,outcome,[4],inactive
same,inhibition,[5],96% (active)
same,outcome,[6],inactive
same,outcome,[7],inactive
same,outcome,[8],inactive
same,outcome,[9],inactive
same,outcome,[10],inactive
same,outcome,[11],inactive
same,outcome,[12],inactive
same,inhibition,[13],33% (active)
same,outcome,[14],inactive
same,outcome,[15],inactive
same,outcome,[16],inactive
N#CCCn1cc(CNCc2ccccc2)c(-c2cccc([N+](=O)[O-])c2)n1,outcome,[1],inactive
same,outcome,[2],inactive
same,outcome,[3],inactive
same,outcome,[4],inactive
same,inhibition,[5],65% (active)
same,inhibition,[6],36% (active)
same,outcome,[7],inactive
same,outcome,[8],inactive
same,outcome,[9],inactive
same,outcome,[10],inactive
same,outcome,[11],inactive
same,outcome,[12],inactive
same,inhibition,[13],30.7% (active)
same,outcome,[14],inactive
same,outcome,[15],inactive
same,outcome,[16],inactive
Nc1cc(=O)nc(SCC(=O)N2CCN(c3ccccc3)CC2)n1-c1ccc(F)cc1,outcome,[1],inactive
same,outcome,[2],inactive
same,outcome,[3],inactive
same,outcome,[4],inactive
same,inhibition,[5],95% (active)
same,inhibition,[6],45% (active)
same,outcome,[7],inactive
same,outcome,[8],inactive
same,outcome,[9],inactive
same,outcome,[10],inactive
same,outcome,[11],inactive
same,outcome,[12],inactive
same,inhibition,[13],43.7% (active)
same,outcome,[14],inactive
same,outcome,[15],inactive
same,outcome,[16],inactive
OCC1(CCc2ccccc2)CCN(Cc2ccc3nsnc3c2)CC1,outcome,[1],inactive
same,outcome,[2],inactive
same,outcome,[3],inactive
same,outcome,[4],inactive
same,inhibition,[5],83% (active)
same,outcome,[6],inactive
same,outcome,[7],inactive
same,outcome,[8],inactive
same,outcome,[9],inactive
same,outcome,[10],inactive
same,outcome,[11],inactive
same,outcome,[12],inactive
same,outcome,[13],inactive
same,outcome,[14],inactive
same,outcome,[15],inactive
same,outcome,[16],inactive
Oc1ccc(CN2CCCCC2)nc1-c1ccccc1,outcome,[1],inactive
same,outcome,[2],inactive
same,outcome,[3],inactive
same,outcome,[4],inactive
same,inhibition,[5],92% (active)
same,inhibition,[6],43% (active)
same,outcome,[7],inactive
same,outcome,[8],inactive
same,outcome,[9],inactive
same,outcome,[10],inactive
same,outcome,[11],inactive
same,outcome,[12],inactive
same,inhibition,[13],31.7% (active)
same,outcome,[14],inactive
same,outcome,[15],inactive
same,outcome,[16],inactive
CCOC(=O)C1=C(C)NC(=O)CC1c1cc2c(cc1[N+](=O)[O-])OCO2 (stereo not given),outcome,[1],inactive
same,outcome,[2],inactive
same,outcome,[3],inactive
same,outcome,[4],inactive
same,inhibition,[5],71% (active)
same,inhibition,[6],40% (active)
same,outcome,[7],inactive
same,outcome,[8],inactive
same,outcome,[9],inactive
same,outcome,[10],inactive
same,outcome,[11],inactive
same,outcome,[12],inactive
same,inhibition,[13],20.2% (active)
same,outcome,[14],inactive
same,outcome,[15],inactive
same,outcome,[16],inactive
